Methyltransferases: Primary Screen for Target Class Profiling of Small Molecule Inhibitors of Methyltransferases | calls only at 40 µM | actives 3.9% (n = 25,000) | purified enzyme, MTase-Glo SAH luminescence; stronger effect = lower value; call rule not given here
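Each enzyme was reacted with SAM and its substrate, with compounds tested once at 40 uM; SAH formed was read by MTase-Glo luminescence.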
MTase-Glo counter: inhibits MTase-Glo coupling enzymes without methyltransferase | shares compounds with Methyltransferases | Potency, µM (titrated, usually from 57.3 µM), for the others: at the top dose activity change, negative = inhibition, actives largely listed as inhibitors | MTase-Glo coupled enzymes, SAH conversion luminescence, no MTase | actives 6% (n = 180); active = well fitted inhibition curve with a large enough effect; note: potency is the fitted concentration of half-maximal effect
* marks the source's active call; other numbers are inactive results; [ ] = another dose, or the depositor's remark. Many of the other results were omitted from the sample, so hits are more common in it than they were. % is set by controls: 0 for no effect and ±100 for the full control effect.

What do the screens show for `Cc1ccc(NC(=O)CSc2nnc3n(Cc4ccccc4)c(=O)c4ccccc4n23)cc1C`?
Methyltransferases: inactive

How did Cn1cc(-c2cnc(Nc3cccnc3)c3c2CCO3)cn1 do in these assays?
Methyltransferases: inactive

What do the screens show for `Cc1ccc(C(=O)CSc2nnc3n(C)c(=O)c4ccc(C(=O)NC5CCCCC5)cc4n23)cc1`?
Methyltransferases: inactive

How did CC(=O)OC12CC(C)C(O)C1/C=C(/COC1OC(CO)C(O)C(O)C1O)CCC1C(/C=C(\C)C2=O)C1(C)C (configuration not stated) do in these assays?
Methyltransferases: inactive

What do the screens show for `COC(=O)/C=C/c1ccc(O[C@@H]2O[C@H](CO)[C@@H](O)[C@H](O)[C@H]2O)cc1`?
Methyltransferases: inactive

What do the screens show for `CCOc1cc2ncc(C#N)c(Nc3ccc(OCc4ccccn4)c(Cl)c3)c2cc1NC(=O)/C=C/CN(C)C`?
Methyltransferases: inactive

How did CC(=O)Nc1c2n(c3ccc(F)cc13)CC(C)(C(=O)NC1CCCC1)N(Cc1ccccc1C)C2=O (configuration not stated) do in these assays?
Methyltransferases: inactive

How did COc1ccccc1CNC(=O)C1(C)Cn2nc(-c3ccccc3)cc2C(=O)N1c1ccc(C)c(Cl)c1 (configuration not stated) do in these assays?
Methyltransferases: inactive

How did Cc1cccc(C)c1NC(=O)Cn1c(=O)oc2cc(S(=O)(=O)N3CC(C)CC(C)C3)ccc21 (configuration not stated) do in these assays?
Methyltransferases: inactive

How did Cc1cc2[nH]c(=O)[nH]c2cc1S(=O)(=O)N1CCC(C)CC1 do in these assays?
Methyltransferases: inactive

How did COC(=O)c1ncn2c1C(=O)N(CCc1ccc(SC)cc1)C(C)(C(=O)NC1CCCCC1)C2 (configuration not stated) do in these assays?
Methyltransferases: inactive

Results for CC1CC(C)CN(S(=O)(=O)c2ccc3c(c2)oc(=O)n3CC(=O)N(C)Cc2ccco2)C1 (configuration not stated) ?
Methyltransferases: inactive

Results for CN(C)CCN1C(=O)c2ccc(-c3ccco3)n2CC1(C)C(=O)NC1CCCCCCC1 (configuration not stated) ?
Methyltransferases: inactive

How did c1ccc(-c2cc3c(cn2)NCCN(CC2CC2)C3)cc1 do in these assays?
Methyltransferases: active; MTase-Glo counter: 2.8%[114 µM]

Results for CCc1nc2c(=O)n(CC(=O)N3CCN(c4cccc(C)c4C)CC3)nc(C)c2s1 ?
Methyltransferases: inactive

How did CC(C)CCN1C(=O)c2ccc(-c3ccccc3)n2CC1(C)C(=O)NC1CCCCCC1 (configuration not stated) do in these assays?
Methyltransferases: inactive

How did COc1ccc(C(=O)Cn2nc3n(Cc4ccc(F)cc4)c(=O)c4ccccc4n3c2=O)cc1OC do in these assays?
Methyltransferases: inactive

What do the screens show for `CCOC(=O)c1cc2n(n1)CC(C)(C(=O)NC1CCCCCC1)N(c1ccc(C)c(Cl)c1)C2=O` (configuration not stated)?
Methyltransferases: inactive

How did CCN(Cc1nccn1C)C(=O)c1ccc(N2CCC(COC)C2)nc1 (configuration not stated) do in these assays?
Methyltransferases: inactive

How did COc1cncc(Nc2ncc(-c3ccccc3OC)c3c2OCC3)c1 do in these assays?
Methyltransferases: active; MTase-Glo counter: -2.8%[85.7 µM]

What do the screens show for `Cc1noc(C)c1[S+](=O)([O-])N1CCn2c(nn(-c3ccc(C(F)(F)F)cc3)c2=O)C1`?
Methyltransferases: active; MTase-Glo counter: -2.5%

Results for CS(=O)(=O)N(Cc1ccccn1)C1CN(C(=O)Cn2c(=O)oc3ccccc32)C1 ?
Methyltransferases: inactive

How did Cc1ccc(Cl)cc1N1CCN(S(=O)(=O)c2cccc(-c3nc(-c4ccccc4)no3)c2)CC1 do in these assays?
Methyltransferases: inactive

Results for Cc1cc2c(cc3n2CC(C)(C(=O)NC2CCCCCC2)N(CCN2CCN(C)CC2)C3=O)o1 (configuration not stated) ?
Methyltransferases: inactive

What do the screens show for `C=C(C)C(=O)O[C@H]1[C@H]2C(=C)C(=O)O[C@@H]2/C=C(\CO)CC/C=C(/C=O)[C@@H]1O`?
Methyltransferases: inactive

Results for Cc1cccc(N2CCN(CCNC(=O)CCc3nnc4n(CC(C)C)c(=O)c5ccccc5n34)CC2)c1C ?
Methyltransferases: inactive

How did O=C(OC[C@H]1O[C@H](O[C@]2(CO)O[C@H](CO)[C@@H](O)[C@@H]2O)[C@H](O)[C@@H](O)[C@@H]1O)c1ccccc1 do in these assays?
Methyltransferases: inactive

Results for Cc1ccc([C@@H]2CN(c3cc(N4CCC(O)CC4)ncn3)C[C@H]2N(C)C)cc1 ?
Methyltransferases: active; MTase-Glo counter: -3.1%

How did C1=C(c2nc(-c3ccncc3)cc3c2ccn3Cc2cccnc2)CCOC1 do in these assays?
Methyltransferases: active; MTase-Glo counter: 0.8%[85.7 µM]

What do the screens show for `CC(C)Cn1c(=O)c2ccccc2n2c(SCc3ccc(Cl)cc3)nnc12`?
Methyltransferases: inactive

Results for CN(CCc1nc2ccc(Cl)cc2[nH]1)c1cc(C2CC(O)C2)nc(N)n1 (configuration not stated) ?
Methyltransferases: active; MTase-Glo counter: -4.4%

What do the screens show for `CC(C)C1c2cccn2CCN1C(=O)Nc1ccc(F)c(Cl)c1` (configuration not stated)?
Methyltransferases: inactive

What do the screens show for `CC(C)OCCCn1c(=O)c2cc(Cl)ccc2n2c(SCc3ccccc3F)nnc12`?
Methyltransferases: inactive

What do the screens show for `O=S(=O)(c1ccccc1)N1CCC(Cc2ccc(CN3CCOCC3)cc2)CC1`?
Methyltransferases: inactive

Results for CCNc1ncc(CN2CCN(c3ccncc3)CC2)cn1 ?
Methyltransferases: active; MTase-Glo counter: -1.5%

Results for Cc1noc(C)c1-c1cc2c(cc(C)n2CCN(C)C)c(Nc2ccncn2)n1 ?
Methyltransferases: active; MTase-Glo counter: -3.2%[85.7 µM]

What do the screens show for `CCOc1ccc(-c2cc3n(n2)CC(C)(C(=O)NCCC(C)C)N(c2ccccc2CC)C3=O)cc1` (configuration not stated)?
Methyltransferases: inactive

How did Cc1ccc(Nc2ccn3c(=O)n(CC(=O)Nc4ccc(F)cc4F)nc3n2)cc1 do in these assays?
Methyltransferases: inactive

Results for O=C(Cn1nc2n(Cc3ccccc3)c(=O)c3ccccc3n2c1=O)Nc1cccc(Cl)c1 ?
Methyltransferases: inactive

How did O=C(/C=C/c1ccccc1O)O[C@@H]1O[C@H](CO)[C@@H](O)[C@H](O)[C@H]1O do in these assays?
Methyltransferases: inactive

What do the screens show for `COc1ccc(N2C(=O)c3cc4occc4n3CC2(C)C(=O)NC2CCCCCCC2)cc1OC` (configuration not stated)?
Methyltransferases: inactive

What do the screens show for `Cn1cc(-c2cc3c(ccn3Cc3ccncc3)c(N3CCOCC3)n2)cn1`?
Methyltransferases: active; MTase-Glo counter: -3.4%[85.7 µM]

What do the screens show for `CCc1cc2c(cc3n2CC(C)(C(=O)NC2CCCCC2)N(CCCc2ccccc2)C3=O)s1` (configuration not stated)?
Methyltransferases: inactive

What do the screens show for `COCCCNC(=O)c1cc2n(n1)CC(C)(C(=O)NC1CCCCCC1)N(C)C2=O` (configuration not stated)?
Methyltransferases: inactive

What do the screens show for `Cc1ccc(NC(=O)CN(C)S(=O)(=O)c2ccc3[nH]c4c(c3c2)CCCC4)cc1C`?
Methyltransferases: inactive

Results for CC1(C(=O)NC2CCCCCC2)Cn2c(cc3sccc32)C(=O)N1Cc1cccc(Cl)c1 (configuration not stated) ?
Methyltransferases: inactive

Screening data: PubChem BioAssay, National Center for Advancing Translational Sciences (NCATS)
